HP1b binding inh: blocks HP1-beta chromodomain binding to methylated histone tails. hit rate 0.56% among 390,000. P83916. AlphaScreen HP1-beta / biotin-H3K9me3 peptide binding. Potency, µM (titrated, usually from 114 µM), for inactives: at the highest dose activity change, negative = inhibition, hits mostly inhibitors; further: nearly all actives have a fitted effect of over 70% in size
Target sequence (P83916 whole entry, looked up): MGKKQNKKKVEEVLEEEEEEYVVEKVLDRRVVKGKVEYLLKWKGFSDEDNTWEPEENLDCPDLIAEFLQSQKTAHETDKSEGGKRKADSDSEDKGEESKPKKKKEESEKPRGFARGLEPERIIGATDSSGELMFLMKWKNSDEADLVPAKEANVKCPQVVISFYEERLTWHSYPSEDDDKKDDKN
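AlphaScreen: HP1-beta (50 nM) preformed 30 min with biotin-H3(1-18)K9me3 peptide (50 nM) in PBS pH 7.4, 0.01% Tween-20. Compound added for 30 min at RT, then streptavidin donor/nickel chelate acceptor beads (10 ug/mL) for 30 min.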
JMJD2A Tudor: JMJD2A Tudor domain (human) inhibition. Potency, µM (doses to about 114 µM), inactives show top-dose activity change, negative = inhibition, hits mostly inhibitors. O75164. AlphaScreen JMJD2A-Tudor / H3K4me3 peptide binding. AID 504339. hit rate 4.4% among 390,000; further: on the % scale 0 is the no-effect control and ±100 the full control effect; nearly all actives have a fitted effect of over 50% in size
L3MBTL1 inh: L3MBTL1 (human) inhibition. Q9Y468. AlphaScreen L3MBTL1–H3K9me1 peptide binding. Potency, µM (series often up to 57.1 µM), without a hit: at the highest dose activity, negative = inhibition, usual class: inhibitors. hit rate 0.66% among 230,000; further: on the % scale 0 is the no-effect control and ±100 the full control effect; nearly all actives have a fitted effect of over 60% in size
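AlphaScreen proximity signal between nickel-chelate acceptor and streptavidin donor beads (final 10 ug/mL) reports binding of 50 nM L3MBTL1 to 75 nM biotin-H3 K9me1 peptide; complex incubated with compounds 30 min at room temperature; cefsulodin titration as control.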
BAZ2B block: blocks human BAZ2B; Q9UIF8; AlphaScreen BAZ2B-H3K14Ac peptide displacement; Potency, µM (doses to about 114 µM), inactives show top-dose activity change, negative = inhibition, usual class: inhibitors; hit rate 4.4% among 360,000; further: on the % scale 0 is the no-effect control and ±100 the full control effect; nearly all actives have a fitted effect of over 60% in size
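Compounds, titrated to a top concentration of 110 uM, were incubated 30 min at room temperature with preformed BAZ2B/acetyl-K14 H3 peptide complex (50 nM each). Proximity signal was measured by AlphaScreen after 20 min with beads.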
G9a block: inhibitors of human histone lysine methyltransferase G9a; Q96KQ7; G9a H3K9 monomethylation, AlphaScreen, 2 h; Potency, µM (highest dose often 102 µM), inactives show at the highest dose activity, negative = inhibition, most hits filed as inhibitors; hit rate 8.8% among 350,000; further: on the % scale 0 is the no-effect control and ±100 the full control effect; nearly all actives have a fitted effect of over 75% in size
Target sequence (Q96KQ7 913-1193 limits assumed): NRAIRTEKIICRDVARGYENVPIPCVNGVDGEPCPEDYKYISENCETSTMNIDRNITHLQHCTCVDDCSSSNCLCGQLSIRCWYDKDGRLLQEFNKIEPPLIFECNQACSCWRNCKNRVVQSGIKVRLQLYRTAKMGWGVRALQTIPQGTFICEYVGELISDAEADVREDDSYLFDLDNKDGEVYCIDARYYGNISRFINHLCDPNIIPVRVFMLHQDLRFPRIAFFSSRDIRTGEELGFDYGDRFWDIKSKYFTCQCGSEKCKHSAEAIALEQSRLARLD
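Enzyme 20 nM + cpd, 15 min RT; add b-H3K9 pep 500 nM / SAM 20 uM; 2 h RT; anti-H3K9me1 Ab 0.5 ug/mL + SA donor / anti-rabbit acceptor beads 20 ug/mL each, 10 min; AlphaScreen read.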
* = called active by the depositor; ? = inconclusive; nt = no result given; [ ] = dose if it differs, or a comment. Only some compounds are listed: those with a hit (about 11% of all), similar ones and a draw of the others. The call rests on the fitted dose curve; in most records, active means well fitted inhibition curve with a large enough effect; inconclusive means small, poorly fitted or top-dose-only effect; inactive means no such curve, though single readings can be large or run the other way. Potency means the concentration at half of the fitted maximal effect.

SMILES | HP1b binding inh | JMJD2A Tudor | L3MBTL1 inh | BAZ2B block | G9a block
O=[N+]([O-])CC(c1ccccc1)c1c[nH]c2ccccc12 (stereo not drawn) | 22.8% | -29.1% | nt | nt | nt
CN(C)c1ccc(CNC(=O)c2cc3cc(S(=O)(=O)N4CCCCC4)ccc3n2C)cc1 | -17.0%[57 µM] | ? | nt | ? | ?
C#CCOCCOCCOCCNc1nc(N2CCN(C(=O)Cn3cc(CCCCN)nn3)CC2)nc(N2CCN(C(=O)[C@H](Cc3ccc(O)cc3)n3cc(CCO)nn3)CC2)n1 | 37.0% | -5.1% | nt | nt | nt
Cc1cc(C)c2c(=O)cc(C(=O)Nc3ccccc3C(F)(F)F)oc2c1 | 54.1% | 8.3% | nt | 2.6% | -0.1%[59 µM]
CC(=O)Nc1ccn(C2CC3OCC(NC(=O)C(Cc4ccccc4)NC(=O)OC(C)(C)C)C3O2)c(=O)n1 (stereo not drawn) | 41.2% | -20.7% | nt | nt | nt
Cc1ccc(Nc2c([N+](=O)[O-])ccc3nonc23)cc1C | -10.6% | ? | nt | -30.8% | ?
Cc1oc(-c2ccc(C(=O)Nc3ccc(F)cc3F)cc2)nc1COc1ccccc1 | 27.5% | -2.4% | nt | -3.9% | -14.7%[59 µM]
COc1ccc(C(c2nnnn2Cc2ccccc2)N2CCN(c3nc4ccccc4s3)CC2)cc1OC (stereo not drawn) | 2.5% | 79.4µM* | -6.9% | -12.1% | 20µM*
COc1ccc(NC(=O)c2cnc[nH]2)cc1 | 45.4% | -10.1% | nt | -22.6% | 26.1%[59 µM]
COc1ccc(/C=N/NC(=O)c2ccoc2C)cc1CN1CCN(c2ccc(F)cc2)CC1 | ? | ? | nt | 79.4µM* | ?
COc1ccc(Nc2c(-c3ccco3)nc3cccc(C)n23)cc1 | ? | 56.2µM* | nt | 22.4µM* | 25.1µM*
CN1CCN(c2ccc(-c3cccc(NC(=O)COc4ccc(Cl)cc4)c3)nn2)CC1 | -14.1% | -33.8% | -8.6% | -9.8% | 50.1µM*
O=C(O)c1ccccc1S(=O)(=O)Cc1ccccc1 | 12.5% | -19.9% | -0.6% | 8.9% | -14.1%[12.7 µM]
O=C(CNc1ccc(Cl)cc1)NNC(=S)NCc1ccccc1 | 5.6% | ? | -5.6% | -35.3% | 50.1µM*
CCCCNC(=O)N(C)c1nc2ccccc2s1 | 46.5% | 7.7% | 14.9% | -3.8% | 50.1µM*
CCC1=[N+](C)CCn2c(C)ccc21 | 8.8% | ? | nt | 5.1% | 1.78µM*
CC(=O)N1CCc2cc(C(=O)CN3CCCN(Cc4ccc(F)cc4)C3)ccc21 | nt | nt | nt | 1.0% | 44.7µM*
O=C(/C=C/c1ccco1)N(Cc1cccc(Br)c1)C1CCS(=O)(=O)C1 (stereo not drawn) | -1.9% | -24.0% | nt | ? | nt
COc1ccc(CC(=O)Nc2ccc(N3CCCC3)c(C)c2)cc1 | ? | ? | nt | ? | 8.91µM*
Cc1nnc(NC(=O)c2c(-c3ccccc3Cl)noc2C)s1 | 23.3% | -3.4% | 0.0% | -18.1% | -32.6%
CCC(=O)NC1=C(NC(C)c2ccccc2)C(=O)c2ccccc2C1=O (stereo not drawn) | 0.9% | -28.7% | nt | ? | ?
Cc1cccc(C(=O)NCC(c2cccs2)N2CCOCC2)c1 (stereo not drawn) | 17.9% | -3.4% | -2.5% | 9.5% | 7.94µM*
O=S1(=O)CCN(Cc2cccc(Cl)c2)CC1 | 13.9% | -24.2% | -4.8% | -0.9% | -4.0%
CC(Sc1nc(-c2ccccc2)cc(C(F)(F)F)n1)C(=O)Nc1sc2c(c1C(N)=O)CCC2 (stereo not drawn) | 44.2% | -19.9%[57.1 µM] | 5.7% | -33.8% | ?
O=C1c2sc3nc4n(c(=O)c3c2CCC1Br)CCCCC4 (stereo not drawn) | ? | 7.94µM* | -8.2% | 50.1µM* | 4.1%[0.501 µM]
SMILES | HP1b binding inh | JMJD2A Tudor | L3MBTL1 inh | BAZ2B block | G9a block
O=C(NCC(=O)N(CCc1ccccc1)C(C(=O)NC1CCCC1)c1cccnc1)c1ccco1 (stereo not drawn) | 9.0% | -3.8% | 3.2% | 3.5% | ?
O=C1C=CC(O)(c2cc(=O)c3c(O)cc(O)cc3o2)C=C1 | 20.8% | -22.5% | 6.6% | -1.4% | 44.7µM*
Cn1c(N)c(C(=O)Nc2c(Cl)cccc2Cl)sc1=S | -22.4% | -31.3% | -11.5% | -36.8% | 50.1µM*
O=C(CCC(=O)N1CC2CCCN2c2ccccc21)NCc1ccc(F)cc1 (stereo not drawn) | 23.6% | ? | nt | -26.3% | -13.3%[59 µM]
CN(c1nc(-c2ccc(Br)cc2)cs1)C1CCS(=O)(=O)C1 (stereo not drawn) | -15.6% | -15.2% | -27.7% | -13.8% | ?
CN(Cc1ccccc1)C(=O)c1cccc(NC(=O)c2nsc3ccccc23)c1 | 34.8%[57 µM] | -11.4% | nt | -0.3% | -28.0%[59 µM]
Cc1cccc(N2CCN(C(=O)COc3cccc4c3OC(C)(C)C4)CC2)c1C | 53.6% | -12.7% | 15.4% | 13.3% | 44.7µM*
S=C1NC2(CCCCC2)NN1c1ccccc1 | 54.1% | -24.8% | 7.7% | 79.4µM* | 14.1µM*
O=C(c1ccc(Cl)c(S(=O)(=O)N2CCCC2)c1)N1CCN(c2ccc(F)cc2)CC1 | -14.0% | ? | -28.2% | 56.2µM* | 44.7µM*
COc1cc(/C=C2/SC(=S)N(CCC(=O)Nc3ccccc3)C2=O)cc(OC)c1OC | 20.1% | -11.7% | nt | -16.8% | -9.8%
Cc1ccc(NC(=S)NC(NC(=O)c2ccco2)C(Cl)(Cl)Cl)cc1 (stereo not drawn) | 33.7% | -21.5% | nt | -10.1% | 0.9%[12.7 µM]
Cc1ccc(Nc2nnc(-c3ccc4c(c3)OCO4)o2)c(C)c1 | -14.3% | -10.9% | 2.0% | -9.8% | 25.1µM*
CC1CC(C)(C)CC2(C1)NC(=S)N(c1ccccc1)N2 (stereo not drawn) | 40.0% | -20.8% | nt | -9.7% | 28.2µM*
CN(C)c1ccc(CNC(=O)c2cccn2-c2nnc(N3CCCCC3)s2)cc1 | -3.2% | ? | nt | 39.8µM* | -43.3%[59 µM]
CCn1cc(C(=O)Nc2ccccc2C(=O)OC)cn1 | 35.1% | -7.0% | nt | nt | nt
CCCc1cc(=O)n2[nH]c(C)nc2n1 | 38.8% | -28.8% | nt | -31.8% | -40.3%[12.7 µM]
N#Cc1cc([N+](=O)[O-])cnc1N(CCO)CCO | 25.8% | -5.7% | 2.3% | -2.3% | 7.08µM*
FC(F)(F)c1ccc(/C=N/n2c(COc3ccccc3)n[nH]c2=S)cc1 | -16.0% | ? | nt | ? | -4.6%[2.33 µM]
CCCN1CCN(CC2=C(C(=O)OCC)C(c3ccc(Cl)cc3)NC(=O)N2)CC1 (stereo not drawn) | 33.0% | -13.3% | nt | nt | -12.4%[59 µM]
O=C(NCC(c1cccnc1)N1CCOCC1)c1cccs1 (stereo not drawn) | 37.6% | 9.4%[57.1 µM] | -3.5% | -10.0% | 44.7µM*
O=C(NC1CCCCC1)N1CCC(n2cnc3ccccc32)CC1 | 19.5% | 56.2µM* | 1.9% | ? | 56.2µM*
COc1ccc(Cl)cc1-c1n[nH]c(=S)n1Cc1ccccc1 | 37.3% | -32.2% | 4.8% | -6.9% | 3.16µM*
COc1ccc(NC2CCCN(C(=O)c3cc(CC(C)C)nc(N)n3)C2)cc1 (stereo not drawn) | 16.5% | -21.5% | nt | -30.2% | 44.7µM*
COc1ccc(NC(=O)c2c(NCc3ccc(OC)c(OC)c3OC)sc3c2CCC3)c(OC)c1 | -14.6% | ? | nt | -30.1% | 12.6µM*
CC(=O)c1ccc(Nc2nc3ccccc3nc2NS(=O)(=O)c2cccs2)cc1 | 29.9%[57 µM] | 13.5% | nt | 9.1% | 2.9%
